Some test systems named below: HCT-15 colon; HT29 colon; SNB-75 CNS; SNB-19 CNS; U251 CNS; PC-3 prostate; SK-MEL-5 melanoma; UACC-62 melanoma; SK-MEL-28 melanoma.
What all share (test): NCI-60 one-dose screen, 48 h (100 = growth as untreated, 0 = no growth, -100 = all killed)
What all share (conditions): 10 µM unless noted

The text below walks through data of PubChem BioAssay (NCI).

Compounds without any hit were thinned out: in the full panel of roughly 83,000, 20% have a hit.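 Single-dose data. Exposure time 48 hours. Values below 10 considered active.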 Active and inactive are the calls of the source.

In the case of `Cc1csc(Nc2nc(-c3ccc(Cl)cc3)nc(C(Cl)(Cl)Cl)n2)n1`, the growth in the assay on HCT-15 colon is 84.1% (inactive); in the assay on HT29 colon, 63.1% (inactive); in the assay on SNB-75 CNS, 89.4% (inactive); with SNB-19 CNS it was 72.9% (inactive); with U251 CNS, 72.8% (inactive); with PC-3 prostate, 74.1% (inactive). Further, the results for the growth in the assay with SK-MEL-5 melanoma, in the assay on UACC-62 melanoma and in the assay on SK-MEL-28 melanoma were 93.1% (inactive), 83.2% (inactive) and 92% (inactive), respectively.
Turning to `CC1(n2nnnc2N2CCCN(c3ncccc3N)CC2)CCC1`, the growth is 58.3% (inactive) in the assay with HCT-15 colon; 108% (inactive) with HT29 colon; 81.7% (inactive) with SNB-75 CNS; 98.6% (inactive) with SNB-19 CNS; 101% (inactive) with U251 CNS; 75.3% (inactive) in the assay on PC-3 prostate. The growth was 86.3% (inactive) in the assay on SK-MEL-5 melanoma, 94.9% (inactive) in the assay on UACC-62 melanoma and 100% (inactive) in the assay with SK-MEL-28 melanoma.
As for `C#Cc1cccc(NC(=O)C2CCCN(C(=O)CCl)C2)c1` (configuration not stated), the growth was 25.2% [8.25 µM] (inactive) with HCT-15 colon; 83.9% [8.25 µM] (inactive) in the assay on HT29 colon; 91.9% [8.25 µM] (inactive) in the assay on SNB-75 CNS; 85.7% [8.25 µM] (inactive) with SNB-19 CNS; 72% [8.25 µM] (inactive) with U251 CNS; 96.2% [8.25 µM] (inactive) in the assay with PC-3 prostate. For the same compound, the growth with SK-MEL-5 melanoma is 19.4% [8.25 µM] (inactive); with UACC-62 melanoma, 44.2% [8.25 µM] (inactive); with SK-MEL-28 melanoma, 102% [8.25 µM] (inactive).
As for `O=C(/C=C/c1cccc(O)c1)c1ccccc1O`, the growth is 92.9% (inactive) with HCT-15 colon; 87.7% (inactive) in the assay with HT29 colon; 72% (inactive) with SNB-75 CNS; 90.1% (inactive) in the assay on SNB-19 CNS; 77% (inactive) with U251 CNS; 83.8% (inactive) in the assay on PC-3 prostate. Further, the growth is 92.3% (inactive) in the assay with SK-MEL-5 melanoma, 87.4% (inactive) in the assay on UACC-62 melanoma and 98.2% (inactive) with SK-MEL-28 melanoma.
Take `N#CC1=C(N)Oc2ccc3ccccc3c2C1c1ccccc1` (configuration not stated): the growth with HCT-15 colon was 19.5% (inactive); with HT29 colon it was 17.7% (inactive); in the assay on SNB-75 CNS, -16.3% (active); with SNB-19 CNS, 29.5% (inactive); with U251 CNS, 32.5% (inactive); in the assay on PC-3 prostate, 40.6% (inactive). Besides, the growth is 25.7% (inactive) in the assay on SK-MEL-5 melanoma, 18.6% (inactive) in the assay on UACC-62 melanoma and 54.6% (inactive) with SK-MEL-28 melanoma.
For `Brc1cnc2[nH]cc(-c3nnc(-c4ccccc4)o3)c2c1`, the growth in the assay on HCT-15 colon was 55% (inactive); with HT29 colon, 74.8% (inactive); with SNB-75 CNS it was 66.3% (inactive); in the assay on SNB-19 CNS it was 79.5% (inactive); in the assay with U251 CNS, 74.6% (inactive); with PC-3 prostate it was 77.9% (inactive). Further, the growth was 80.4% (inactive) in the assay on SK-MEL-5 melanoma, 66.9% (inactive) with UACC-62 melanoma and 90.9% (inactive) in the assay on SK-MEL-28 melanoma.
With `Brc1ccc2[nH]cc(-c3nc(-c4c[nH]c5ncccc45)cs3)c2c1`, the growth in the assay with HCT-15 colon was -32.3% (active); in the assay with HT29 colon, 9.69% (active); in the assay with SNB-75 CNS, 37.3% (inactive); with SNB-19 CNS, 68.8% (inactive); in the assay with U251 CNS, 27.7% (inactive); in the assay with PC-3 prostate it was 38.1% (inactive). For the same compound, the growth was 54.7% (inactive) in the assay on SK-MEL-5 melanoma, 41.9% (inactive) in the assay with UACC-62 melanoma and 71.6% (inactive) in the assay on SK-MEL-28 melanoma.
Take `COc1cc(-c2cc(-c3nc4ccccc4[nH]3)[nH]n2)cc(OC)c1OC`: the growth was 48.8% (inactive) in the assay with HCT-15 colon; 69.3% (inactive) in the assay on HT29 colon; 51.9% (inactive) in the assay with SNB-75 CNS; 86.9% (inactive) in the assay on SNB-19 CNS; 55.8% (inactive) in the assay with U251 CNS; 5.47% (active) with PC-3 prostate. Further, the growth is -44.4% (active) in the assay on SK-MEL-5 melanoma, 34.5% (inactive) in the assay on UACC-62 melanoma and 61.8% (inactive) in the assay on SK-MEL-28 melanoma.
